In article PMC3795721, “Screening for Protein-DNA Interactions by Automatable DNA-Protein Interaction ELISA”:

molecular target: AT4G31550 (Arabidopsis thaliana, UniProt Q9SV15 228-325); assay: DPI-ELISA; DPI-ELISA, streptavidin 384-well plate, 1-2 pmol biotinylated dsDNA per well, crude native E. coli extract, anti-His detection; buffer as in Brand et al. [46],; high values mean tight binding; conditions: tags: C-terminal His (pET-DEST42); label: 5' biotin on forward strand; dsDNA, one strand shown
Sequence (Q9SV15 228-325): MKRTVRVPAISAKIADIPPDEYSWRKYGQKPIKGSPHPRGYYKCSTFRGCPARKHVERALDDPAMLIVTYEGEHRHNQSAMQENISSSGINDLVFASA

Sequence	binding signal
AAAAAACGCATCATAGCTACGCCCCAAAAA	0.62 ± 0.0849 absorbance
AAAAAACCTTCCCCCTCTTCTGCCTTAAAA	0.665 ± 0.0354 absorbance
AAAAAAAAGAGCCTGGGGGTTCGCATAAAA	0.655 ± 0.0636 absorbance
AAAAAATCAACCATTATGGTATTACTAAAA	0.79 ± 0.212 absorbance
AAAAAATTACTATTACACACTTGGGGAAAA	0.6 ± 0.127 absorbance
AAAAAACTGTCTGTCCTATATCACTTAAAA	0.66 ± 0.099 absorbance
AAAAAAGGCCACGGTAACCCCTTTTGAAAA	0.695 ± 0.12 absorbance
AAAAAATGTGGTTACGGCCTCGATGAAAAA	0.565 ± 0.106 absorbance
AAAAAAGGGTTTAGATGTCCTTCAAAAAAA	0.59 ± 0.099 absorbance
AAAAAACTAACCGTCGCAGGCGTGTGAAAA	0.715 ± 0.134 absorbance
AAAAAAGGCTCCGGCCCCCAATCGCAAAAA	0.61 ± 0.0566 absorbance
AAAAAATTAGACGCTACACTTACGGTAAAA	0.665 ± 0.106 absorbance
AAAAAAATCATCCTATTGTTGCTGTCAAAA	0.665 ± 0.12 absorbance
AAAAAACTTCTAGTTTATGCTTCCGTAAAA	0.69 ± 0.141 absorbance
AAAAAACGTTGAACCTGGGCCTCAACAAAA	1.39 ± 0.191 absorbance
AAAAAATCATTTTATTTTGCCTTTCTAAAA	0.56 ± 0.127 absorbance
AAAAAATAGACCCTGACCCACCATTGAAAA	0.71 ± 0.113 absorbance
AAAAAAAGTATCAAAGCCTAGGGCTGAAAA	0.605 ± 0.205 absorbance
AAAAAAGTCCGCCCTTAATTCATATTAAAA	1.37 ± 0.269 absorbance

Sequence	binding signal
AAAAAAGTTTCCTACTTGTGTCTGTGAAAA	0.53 ± 0.0849 absorbance
AAAAAACCGACCTGCACGTCGCTGCTAAAA	0.505 ± 0.106 absorbance
AAAAAATTTTGTGGTGTTTCGCCACCAAAA	0.715 ± 0.0495 absorbance
AAAAAATTGGCACACATGATCTCGGGAAAA	0.56 ± 0.113 absorbance
AAAAAAGGAAAACGAGTTCATCTGGTAAAA	0.585 ± 0.134 absorbance
AAAAAACCAACTCTCTTTCGGACTATAAAA	0.67 ± 0.156 absorbance
AAAAAATGGTCGATCCGCATGCAGTTAAAA	0.52 ± 0.099 absorbance
AAAAAATTTGCTCTTTTGGTTTTCACAAAA	0.64 ± 0.0707 absorbance
AAAAAAGGTCTGGACGATCACCGGGAAAAA	0.565 ± 0.12 absorbance
AAAAAAATTTTTAGTTTTAATTTTGGAAAA	0.615 ± 0.106 absorbance
AAAAAACAACTTGGAGGATTTACAGCAAAA	0.73 ± 0.141 absorbance
AAAAAATAAATCGCGGCTACTGCTTCAAAA	0.55 ± 0.141 absorbance
AAAAAATATGTTTTCGCTTTATTCTTAAAA	0.52 ± 0.099 absorbance
AAAAAAGGCGTCTGACTGTAACTCGTAAAA	1.43 ± 0.445 absorbance
AAAAAATATCATTGTTACCGTTGCTAAAAA	0.465 ± 0.12 absorbance
AAAAAATATTCCGCTTTTGGCTGAATAAAA	0.635 ± 0.0636 absorbance
AAAAAAAGTCTGCGGCTGCAGGGCGGAAAA	1.91 ± 0.368 absorbance
AAAAAATTCGTTTTTCGTCTTTCATTAAAA	0.7 ± 0.156 absorbance
AAAAAAAGTGGCCGCTAGTCAACTCAAAAA	3.46 ± 0.389 absorbance
